Screening data (PubChem BioAssay)
This is one part of a sample in which hits are shown more often than they occur.
HT1080-NT tox – kills 2HG-producing HT-1080-NT fibrosarcoma cells; HT-1080-NT fibrosarcoma viability, CellTiter-Glo ATP luminescence, 48 h; Potency, µM (titrated, usually from 46.1 µM), for the others: at the top dose activity, negative = less viability, usual class: cytotoxic; hit rate 1.6% among 360,000; AID 686970;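 also: NT is the 2HG producing partner of a matched IDH1 knockdown line; potency is read from the fitted curve at half-maximal effect; 0% = DMSO-treated cells and -100% = media-only wells without cells; nearly all actives have a fitted effect of over 55% in size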
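A 48-hour cytotoxicity screen used HT-1080-NT cells plated 2 hours before compound delivery. ATP-based CellTiter-Glo luminescence measured viability, normalized to DMSO and no-cell controls.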
TDP1 cell CPT – growth inhibition of DT40 Tdp1-/-;hTDP1 cells with camptothecin (screen for TDP1 inhibitors); chicken DT40 Tdp1-/-;hTDP1 cells + 20 nM CPT, ATP luminescence, 48 h; Potency, µM (doses to about 46.2 µM), without a hit: top-dose activity change, negative = growth inhibition, most hits filed as inhibitors; hit rate 12% among 420,000; also: potency is read from the fitted curve at half-maximal effect; nearly all actives have a fitted effect of over 55% in size
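Chicken DT40 Tdp1-/- cells stably complemented with human TDP1 were seeded at 400 cells/well in medium containing 20 nM camptothecin, exposed to pin-transferred compounds, and grown at 37 °C for at least 48 hr. Viability was read as ATP luminescence.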
HT1080 IDH1KD tx – toxicity to HT-1080 IDH1 knockdown cells (counter line); HT-1080 IDH1 knockdown viability, ATP luminescence, 48 h; Potency, µM (top dose mostly 46.1 µM), for the others: at the top dose activity, negative = toxicity, usual class: cytotoxic; hit rate 2% among 360,000; AID 686971;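 also: potency is read from the fitted curve at half-maximal effect; 0% = DMSO wells and -100% = cell-free medium wells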
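Viability of IDH1-knockdown HT-1080 fibrosarcoma cells was assessed by CellTiter-Glo after 48 h at 37 °C with titrated compound; concentration-effect curves were classified by fit quality and response size.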
12-LOX inh – inhibitors of human 12S-lipoxygenase ALOX12; purified 12hLO, xylenol orange hydroperoxide absorbance; Potency, µM (doses to about 108 µM), without a hit: top-dose activity change, negative = inhibition, actives largely listed as inhibitors; hit rate 1.1% among 580,000; also: potency is read from the fitted curve at half-maximal effect
Target sequence (P18054 whole entry, looked up): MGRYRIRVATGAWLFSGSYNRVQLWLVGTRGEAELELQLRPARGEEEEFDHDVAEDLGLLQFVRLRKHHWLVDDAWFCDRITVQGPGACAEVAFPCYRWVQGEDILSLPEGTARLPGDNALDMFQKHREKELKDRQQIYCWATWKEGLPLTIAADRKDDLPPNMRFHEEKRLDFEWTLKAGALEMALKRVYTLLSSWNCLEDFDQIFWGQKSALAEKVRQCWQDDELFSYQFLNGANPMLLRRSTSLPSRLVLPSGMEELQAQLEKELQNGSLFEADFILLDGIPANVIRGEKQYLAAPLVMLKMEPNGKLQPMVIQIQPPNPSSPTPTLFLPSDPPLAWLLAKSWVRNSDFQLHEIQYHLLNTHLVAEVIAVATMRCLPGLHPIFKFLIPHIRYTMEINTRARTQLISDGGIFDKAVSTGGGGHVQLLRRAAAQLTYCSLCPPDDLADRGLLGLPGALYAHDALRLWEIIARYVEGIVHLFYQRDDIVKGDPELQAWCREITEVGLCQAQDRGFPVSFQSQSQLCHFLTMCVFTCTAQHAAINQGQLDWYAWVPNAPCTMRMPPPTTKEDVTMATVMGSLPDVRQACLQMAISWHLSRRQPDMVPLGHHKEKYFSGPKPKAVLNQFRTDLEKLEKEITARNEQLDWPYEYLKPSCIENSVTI
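Purified human 12hLO (150 nM final) in 25 mM Hepes, 0.01% Triton X-100, pH 7.0 was preincubated 15 min at room temperature with compound. Then 40 uM arachidonic acid was added, 30 min. Hydroperoxide was read by Fe-XO absorbance ratio 573/405 nm.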
DT40 TDP1 no CPT – qHTS for Inhibitors of human tyrosyl-DNA phosphodiesterase 1 (TDP1): qHTS in cells in absence of CPT; DT40 Tdp1-/- hTDP1 cells, no CPT, ATP luminescence, 48 h; Potency, µM (series often up to 46.2 µM), without a hit: at the top dose activity change, negative = growth inhibition, actives largely listed as inhibitors; hit rate 15% among 420,000; AID 686978, 2013; also: potency is read from the fitted curve at half-maximal effect; nearly all actives have a fitted effect of over 55% in size
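Chicken DT40 Tdp1-/- cells stably complemented with human TDP1 were seeded at 400 cells/well with DMSO in place of 20 nM camptothecin. After compound pinning, cells grew at least 48 hr at 37 °C; viability read by CellTiter-Glo luminescence.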
IL1B secr inh – inflammasome signaling inhibition, IL-1 beta readout; activity change, % at 57.5 µM; THP-1 LPS/ATP IL-1B secretion, AlphaLISA, 16 h; stronger effect = lower value; hit rate 4.7% among 360,000; in the data active = activity change below about -50%; inconclusive = mostly about -30% to -49%
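THP-1 cells pretreated 1 hr with compounds (up to 57.5 uM final), then stimulated with LPS (250 ng/mL final) plus ATP (1.25 mM final); secreted IL-1B measured by AlphaLISA after 16 hr, decreased signal indicating inhibition.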
* = called active by the depositor; ? = inconclusive; · = no result given; [ ] = dose if it differs, or a comment. Unless noted, calls follow the shape of the dose curve; as a rule, active = well fitted curve in the direction sought with a large enough effect; inconclusive = small, poorly fitted or top-dose-only effect, or another doubt; inactive = no such curve, though single readings can be large; an effect the other way counts as inactive or inconclusive. Unless noted, % is scaled to controls: 0 for no effect and ±100 for the full control effect.

SMILES	HT1080-NT tox	TDP1 cell CPT	HT1080 IDH1KD tx	12-LOX inh	DT40 TDP1 no CPT	IL1B secr inh
CC1=Nc2cc(C(=O)NC(C)c3ccccc3)ccc2Sc2ccccc21 (centres undefined)	·	·	·	-4%	·	·
COc1ccc(CN2CCN(C/C=C/c3ccccc3)CC2)cc1OC	·	·	·	0%	·	·
COc1nccnc1NC1CCN(C(=O)c2c[nH]c3ccccc23)CC1	·	·	·	41%	·	·
O=C(CN1CCN(c2ccccc2)CC1)Nc1oc2ccccc2c(=O)c1-c1ccc(F)cc1	·	·	·	8%	·	·
COc1ccc(NC(=O)c2cc(Br)c(Br)s2)cn1	-10%	0%	-12%	13µM*	?	-53*
COc1ccc(/C=N/NC(=O)c2cc3c(ccc4ccccc43)o2)cc1OC	-3%	?	-17%	-5%	?	-7
COc1ccc(N2CCN(C(=O)C3CCCN(S(=O)(=O)c4ccc(F)cc4)C3)CC2)cc1 (centres undefined)	-3%	10µM*	-8%	-1%	8.2µM*	-13
CCc1ccc(N(C(=O)c2ccoc2C)C(C(=O)NC2CCCC2)c2ccc(OC)cc2)cc1 (centres undefined)	17%	23µM*	0%	-24%	18µM*	?
COCCn1cnc2ccc(-c3ccccc3Oc3ccccc3)nc2c1=O	·	·	·	13%[176 µM]	·	·
CCCC(=O)N(CCN1CCOCC1)c1nc2cc(C)c(C)cc2s1	2%	-13%	-2%	-3%	1%	-11
COc1ccc(-c2cc(=O)oc3c(C)c(O)ccc23)cc1	-5%	7.3µM*	3%	0%	3.3µM*	24
c1ccc(-c2cc3nc(NCc4ccc5c(c4)OCO5)ccn3n2)cc1	-10%	?	-25%	-5%	?	-9
CCCOC(=O)CSc1nc(N)c(C#N)c(-c2ccco2)c1C#N	13%	5%	10%	-4%	-27%	-88*
COc1ccc(CCn2c(NN)nc3c2c(=O)[nH]c(=O)n3C)cc1	8.2µM*	4.6µM*	?	10%	5.2µM*	73
COC(=O)c1cc(F)c(-n2cncn2)c(F)c1	5%	-6%	-5%	9%	-5%	-5
C/C=C/C(=O)OCC(=O)Nc1ccccc1Br	1%	1%	-14%	-1%	4%	-7
COc1ccc(C(=O)C2CCCN(C(=O)c3cccc(Cn4cccn4)c3)C2)cc1F (centres undefined)	-10%	?	-1%	0%	?	-17
CCc1nc(-c2ccc(OC3CCN(C(=O)c4sc(C)nc4C)C3)cc2)no1 (centres undefined)	·	·	·	43%	·	·
CCC(=O)Nc1sc(Cc2ccc3c(c2)OCO3)c(C)c1C(N)=O	-9%	?	-15%	?	?	0
CC(C)Oc1ccc(CNC(=O)C2CCN(c3nc4ccccc4nc3C(F)(F)F)CC2)cc1	·	4.1µM*	·	-10%	5.8µM*	·
Cc1ccccc1CNC(=O)c1ccc(CN2C(=O)CCn3nccc32)cc1	·	·	·	-7%	·	·
Clc1ccc(CNc2ncnc3[nH]ncc23)c(Cl)c1	-3%	?	-1%	-11%	16µM*	-54*
COc1ccc(C(C#N)=Cc2ccc(OC)c(OC)c2)cc1	-3%	-29%	0%	-21%	?	-14
CCOC(=O)N1CCN(C(=O)CCS(=O)(=O)c2ccc3c(c2)CCN3C(=O)CC)CC1	0%	-3%	2%	8%	-4%	30
CCOC(=O)c1c(C)oc(NC(=O)c2cc(-c3ccc(OC)cc3)on2)c1C#N	·	·	·	32%	·	·
SMILES	HT1080-NT tox	TDP1 cell CPT	HT1080 IDH1KD tx	12-LOX inh	DT40 TDP1 no CPT	IL1B secr inh
COC(=O)c1cc(C(=O)NCc2ccc3c(c2)OCO3)cc([N+](=O)[O-])c1	-3%	21%	-6%	2%	-26%	-55*
C[C@@H]1CN([C@@H](C)CO)C(=O)c2cc(C#Cc3cccc(F)c3)cnc2O[C@@H]1CN(C)CC1CCOCC1	-18%	16µM*	-22%	-61%	?	?
CN(CC(=O)NC1(C)CCS(=O)(=O)C1)Cc1ccccc1 (centres undefined)	·	·	·	-4%	·	·
COc1ccc2nc(NC(=O)C3CCCN(S(=O)(=O)c4c(C)noc4C)C3)sc2c1 (centres undefined)	-26%	?	-17%	6%[57.4 µM]	?	-11
COc1ccc(NC(=S)N2CCC(C(=O)c3ccc(C)cc3)CC2)cc1	-1%	?	-14%	?	8.2µM*	-23
CCOC(=O)N1CCC2(CC1)C(C(=O)C13CC4CC(CC(C4)C1)C3)C2(C#N)C#N (centres undefined)	-3%	?	-1%	0%	?	-54*
CC(Sc1nc2ccccc2o1)C(=O)N1CCCC1 (centres undefined)	·	·	·	0%	·	·
Cc1cc(Cl)ccc1NC(=O)c1cccc(NC(=O)N2CCSc3ncccc32)c1	·	?	·	-37%	16µM*	·
COc1cc(O)c(C(=O)c2ccccc2)cc1O	·	4.1µM*	·	·	4.6µM*	·
Cc1[nH]c2ccccc2c1/C=N/NC(=S)NCc1ccccc1	-22%	?	-23%	35µM*	?	15
O=S(=O)(NCCc1csc2nc(-c3ccccc3)nn12)c1ccc(Cl)s1	·	-22%	·	0%	?	·
Cc1cccc(N=C2NC(=O)/C(=C/c3cccn3C)S2)c1	-16%	?	-28%	71%	18µM*	7
O=S(=O)(c1ccc(NC(=S)NCCC(c2ccccc2)c2ccccc2)cc1)N1CCOCC1	-27%	21µM*	?	45µM*	23µM*	-16
COc1ccccc1CNC(=O)CCS(=O)(=O)c1ccc2c(c1)CC(C)N2C(=O)C1CC1 (centres undefined)	6%	21µM*	5%	13%	23µM*	-11
O=C(N/N=C/c1c[nH]c2ccccc12)c1csc2ccccc12	·	·	·	14%	·	·
Cc1ccc(S(=O)(=O)NCc2ccc(C(=O)N3CCc4ccccc4C3)cc2)cc1	2%	?	17%	-2%	29µM*	-23
Cc1ccc(-c2nc(CSCc3ccc(C#N)cc3)cs2)cc1	·	·	·	1%	·	·
CCOC(=O)c1cnc2ccc(C(=O)OC)cc2c1NCCc1ccc(OC)c(OC)c1	-16%	?	-20%	-15%	18µM*	35
CC1(C)Cc2c(cnn2-c2ccc(F)cc2)C(NC(=O)c2ccoc2)C1 (centres undefined)	3%	-25%	14%	-13%	0%	3
